HCV inhibitor = inhibitors of hepatitis C virus infection. Huh7.5.1 HCVcc-Cre infection, luciferase reporter, 44 h. 3.4% of 340,000 active. Potency, µM (series often up to 41.8 µM), most hits filed as inhibitors
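A cell-based infection assay in which seeded cells (1,000 per well) receive test compound after 4 h, are inoculated with HCVcc-Cre at approximately 0.5 moi, and are incubated 44 h before luminescence detection.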
Pf growth 48h = P. falciparum growth inhibition at 48 hours (one generation); P. falciparum luciferase growth in erythrocytes, 48 h; Potency, µM (series often up to 28.7 µM), actives largely listed as inhibitors; 5.9% of 310,000 active; AID 504832
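Luminescence readout; reporter = integrated firefly luciferase in P. falciparum. RBC culture at 2% hematocrit, 0.1% parasitemia final, 37 C/5% CO2; decreased signal taken as growth inhibition.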
Pf growth 96h = P. falciparum growth inhibition at 96 hours; P. falciparum luciferase reporter growth, 96 h; Potency, µM (series often up to 28.7 µM), hits mostly inhibitors; 6.9% of 320,000 active; AID 504834
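Two-generation exposure (96 h) targets delayed-death phenotype. Reporter parasites carrying integrated firefly luciferase, in red cells at 2% hematocrit and 0.05% parasitemia final, kept at 37 C, 5% CO2; luminescence loss indicates inhibition.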
AMA1-RON2 inh = inhibitors of Plasmodium falciparum AMA1-RON2 interaction | 0.2% of 360,000 active | Potency, µM (series often up to 58.2 µM), usual class: inhibitors | AID 720542 | AlphaScreen AMA1-biotinylated RON2 peptide binding; note: nearly all actives have a fitted effect of over 45% in size
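AMA1 (3D7) with his tag at 25 nM final met compounds first, then biotinylated RON2 peptide at 25 nM; detection used donor plus acceptor beads, 10 µg/mL apiece, read by AlphaScreen after 30 min at room temperature.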
Each line names hits and unclear results; the compound was inactive in the other large screens; ! = a repeat was not active. Sampled rows, rich in hits. Any-hit rate of the full collection: about 11%. Calls come from the whole dose curve; as a rule, active = well fitted curve in the direction sought with a large enough effect; inconclusive = small, poorly fitted or top-dose-only effect, or another doubt; inactive = no such curve, though single readings can be large; an effect the other way counts as inactive or inconclusive.

COc1cc(CCC(=O)N2CCN(S(=O)(=O)c3ccc(C)cc3)CC2)cc(OC)c1OC	Pf growth 48h 5.2µM, Pf growth 96h inconclusive
CCN(CC)c1ccc(S(=O)(=O)N2CCCCC2)cc1NC(=O)CSCc1c(C)noc1C	HCV inhibitor inconclusive (no result: Pf growth 48h, Pf growth 96h)
Cc1ccc(C)c(NC(=O)COc2coc(CN3CCc4ccccc4C3)cc2=O)c1	HCV inhibitor inconclusive, Pf growth 96h inconclusive
Cc1cc(NC(=O)CCCC(=O)N(CC(=O)NC2CCCCC2)c2ccccc2)no1	none
CC(=O)Nc1ccccc1OCC(=O)NC(C)c1ccccc1 (stereo not given)	none
Cc1ccc(C2=NN(C(=O)CSc3nc4ncc(Cl)cc4[nH]3)C(c3ccco3)C2)cc1 (stereo not given)	Pf growth 96h 12µM
OC[C@@H]1CN(Cc2ccc(-c3ccccc3)cc2)C[C@H](n2cnc3c(NCc4ccco4)ncnc32)O1	none (no result: HCV inhibitor, Pf growth 48h, Pf growth 96h)
COc1ccc(Cl)cc1S(=O)(=O)NC(C)C(=O)NCc1ccncc1 (stereo not given)	none
COc1ccc(CCN2CC(O)=C(c3nc4ccccc4c(=O)[nH]3)C2=N)cc1OC	Pf growth 48h 13.1µM (no result: Pf growth 96h)
CC[C@H](C)[C@H]1CNC(=S)N1CC1CCN(CCC(C)C)CC1	none (no result: HCV inhibitor, Pf growth 48h, Pf growth 96h)
CCOC(=O)C1=C(c2ccccc2)NC(SCC(=O)Nc2cccc(C)c2)=C(C#N)C1c1ccco1 (stereo not given)	HCV inhibitor inconclusive, Pf growth 48h 9.3µM
Cc1c(Cl)cccc1NC(=S)NCC(C)C	Pf growth 48h inconclusive, Pf growth 96h 3.3µM
COc1cccc(C(c2c(NC(=O)c3ccco3)sc(C)c2C)N2CCOCC2)c1 (stereo not given)	HCV inhibitor inconclusive, Pf growth 48h 4.7µM, Pf growth 96h 3.3µM
CC(C)c1ccc(C(=O)N2CCCC(c3cc(C(=O)Nc4ccc5c(c4)OCO5)no3)C2)cc1 (stereo not given)	none (no result: HCV inhibitor, Pf growth 48h, Pf growth 96h)
CSc1cccc(NC(=O)C2(S(=O)(=O)c3ccc(C)cc3)CC2)c1	none
CC(C)(C)NC(=O)NC(=O)COC(=O)Cc1coc2ccc3ccccc3c12	none
CN(Cc1cccs1)S(=O)(=O)c1cccs1	none (no result: Pf growth 96h)
COc1ccc(CN2CCN(Cc3ccc(C(F)(F)F)cc3)CC2)c(OC)c1	HCV inhibitor inconclusive, AMA1-RON2 inh 25.1µM
CC1=CC(C)(C)NC(=S)N1c1cccc(Cl)c1	HCV inhibitor inconclusive (no result: Pf growth 48h, Pf growth 96h)
Cn1c(=O)n(C)c2cc(N3CCOCC3)c(NC(=O)c3ccc(F)cc3)cc21	Pf growth 48h inconclusive, Pf growth 96h 9.3µM
O=C(NC1C2CC3CC(C2)CC1C3)c1ccc(Br)o1 (stereo not given)	Pf growth 48h inconclusive
CC1(C)C2CCC(C2)C1(C)NC(=O)CNCC1CCCCC1 (stereo not given)	none
CN(C(=O)C1CCCO1)c1nnc(-c2cnccn2)s1 (stereo not given)	Pf growth 96h 3.29µM
CCCCCCCCCCCCCCCCn1cc[n+](C)c1	HCV inhibitor 5.6µM, Pf growth 48h 3.3µM, Pf growth 96h 2.1µM!
NC(=O)c1sc2nc3c(c(-c4ccco4)c2c1N)CCCC3	none
COC(=O)c1cc(NC(=O)c2ccc(-c3ccccc3)cc2)ccc1Cl	HCV inhibitor 10µM
COCCNC(=S)Nc1ccc2nc(N3CCN(C)CC3)cc(C)c2c1	none
O=C(CCc1ccccc1)NCc1ccccc1	none
CCOc1ccc(C(C)=O)cc1CN1C(=O)NC2(CCCCCC2)C1=O	Pf growth 48h 2.3µM, Pf growth 96h 4.7µM
COc1ccccc1NCc1cc(=O)oc2c(C)c(O)ccc12	HCV inhibitor inconclusive, Pf growth 48h 1.7µM, Pf growth 96h 1.9µM
CC1(C(=O)NCc2ccccc2)CSCC(=O)N1Cc1cccc(C(F)(F)F)c1 (stereo not given)	none (no result: HCV inhibitor, Pf growth 48h, Pf growth 96h)
COc1ccc(C(=O)Nc2cc3c(cc2N2CCCCC2)n(C)c(=O)n3C)cc1OC	HCV inhibitor inconclusive, Pf growth 48h inconclusive, Pf growth 96h inconclusive
O=C(O)c1cccc2c1C(=O)c1ccc(-c3ccc(Cl)c(C(F)(F)F)c3)cc1S2(=O)=O	none
CCCCC(=O)Nc1nnc(CCc2ccccc2)s1	none
COc1ccc(NC(=S)Nc2ccccn2)c(OC)c1	HCV inhibitor 11µM
